# About 410 targets per protein were measured; listed, in parts, are those with the strongest signals and a random draw of the rest.
# B1: HPA (Helix pomatia), Q575S3 (protein)
# chain: MWAHLTGLLLICALSLSAAQRAQTGEIDCGSDSSWPKDPSDNPNRDNTREIVKHVTFSPQFCREPKVILSVTTLDAEHTKNLRYEARLKSVSPSGLSASCYSWHDGTIYRMKLSWLAVED
# Columns and labels:
# Test in all cases: glycan array binding signal (z-score within array); higher = stronger binding
# Conditions in all cases: glycan notation: IUPAC condensed, linker removed
# [1] = target: Fuc(a1-2)Gal(b1-3)[Fuc(a1-4)]GlcNAc(b1-2)Man(a1-3)[Fuc(a1-2)Gal(b1-3)[Fuc(a1-4)]GlcNAc(b1-2)Man(a1-3)]Man(b1-4)GlcNAc(b1-4)GlcNAc
# Method in brief: (§1)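 Columns mapping to the same glycan were averaged after glycan names were converted to IUPAC-condensed notation. The data come from 3228 arrays in the Consortium for Functional Glycomics database, limited to those with an available protein sequence. Binding is reported as a within-array Z-score averaged across arrays of one protein sequence and across linkers.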
# [2] = target: Fuc(a1-2)Gal(b1-4)Fuc(a1-3)]GlcNAc(b1-2)Man(a1-3)[Fuc(a1-2)Gal(b1-4)[Fuc(a1-3)]GlcNAc(b1-2)Man(a1-6)]Man(b1-4)GlcNAc(b1-4)GlcNAc
# Method in brief: as §1
# [3] = target: Fuc(a1-2)Gal(b1-4)GlcNAc(b1-2)Man(a1-3)[Fuc(a1-2)Gal(b1-4)GlcNAc(b1-2)Man(a1-6)]Man(b1-4)GlcNAc(b1-4)[Fuc(a1-6)]GlcNAc
# Method in brief: as §1
# [4] = target: Fuc(a1-2)Gal(b1-4)[Fuc(a1-3)]GlcNAc
# Method in brief: as §1
# [5] = target: Fuc(a1-2)Gal(b1-4)[Fuc(a1-3)]GlcNAc(b1-2)Man(a1-3)[Fuc(a1-2)Gal(b1-4)[Fuc(a1-3)]GlcNAc(b1-2)Man(a1-6)]Man(b1-4)GlcNAc(b1-4)GlcNAc
# Method in brief: as §1
# [6] = target: Fuc(a1-2)[GalNAc(a1-3)]Gal(b1-3)GalNAc(a1-3)[Fuc(a1-2)]Gal(b1-4)GlcNAc
# Method in brief: as §1
# [7] = target: Fuc(a1-2)[GalNAc(a1-3)]Gal(b1-3)GalNAc(b1-3)Gal(a1-4)Gal(b1-4)Glc
# Method in brief: as §1
# [8] = target: Fuc(a1-2)[GalNAc(a1-3)]Gal(b1-4)GlcNAc(b1-3)Gal(b1-4)GlcNAc
# Method in brief: as §1
# [9] = target: Fuc(a1-2)[GalNAc(a1-3)]Gal(b1-4)GlcNAc(b1-3)Gal(b1-4)GlcNAc(b1-3)Gal(b1-4)GlcNAc
# Method in brief: as §1
# [10] = target: Fuc(a1-2)[GalNAc(a1-3)]Gal(b1-4)GlcNAc(b1-6)GalNAc
# Method in brief: as §1
# [11] = target: Fuc(a1-2)[GalNAc(a1-4)]Gal(b1-4)GlcNAc
# Method in brief: as §1
# [12] = target: Fuc(a1-3)[Gal(b1-4)]GlcNAc(b1-4)Gal(b1-4)[Fuc(a1-3)]GlcNAc(b1-4)Gal(b1-4)[Fuc(a1-3)]GlcNAc
# Method in brief: as §1
# [13] = target: Fuc(a1-3)[Gal(b1-4)]GlcNAc(b1-6)[Gal(b1-3)GlcNAc(b1-3)]Gal(b1-4)Glc
# Method in brief: as §1
# [14] = target: Gal(a1-3)Gal(b1-4)Glc
# Method in brief: as §1
# [15] = target: Gal(b1-2)Gal
# Method in brief: as §1
# [16] = target: Gal(b1-3)Gal(b1-4)GlcNAc(b1-2)Man(a1-3)[Gal(b1-3)Gal(b1-4)GlcNAc(b1-2)Man(a1-6)]Man(b1-4)GlcNAc(b1-4)GlcNAc
# Method in brief: as §1
# [17] = target: Gal(b1-3)GlcNAc(b1-2)Man
# Method in brief: as §1
# [18] = target: Gal(b1-3)GlcNAc(b1-3)Gal(b1-4)GlcNAc(b1-6)[Gal(b1-3)GlcNAc(b1-3)]Gal(b1-4)Glc
# Method in brief: as §1
# [19] = target: Gal(b1-3)[Fuc(a1-4)]GlcNAc(b1-2)Man(a1-3)[Gal(b1-3)[Fuc(a1-4)]GlcNAc(b1-2)Man(a1-6)]Man(b1-4)GlcNAc(b1-4)[Fuc(a1-6)]GlcNAc
# Method in brief: as §1
# [20] = target: Gal(b1-3)[GlcNAc(b1-6)]GalNAc
# Method in brief: as §1
# [21] = target: Gal(b1-3)[Neu5Ac(b2-6)]GalNAc
# Method in brief: as §1
# [22] = target: Gal(b1-4)GlcNAc(b1-2)Man(a1-6)[GlcNAc(b1-2)Man(a1-3)]Man(b1-4)GlcNAc(b1-4)GlcNAc
# Method in brief: as §1
# [23] = target: Gal(b1-4)GlcNAc(b1-2)[Gal(b1-4)GlcNAc(b1-6)]Man(a1-6)[GlcNAc(b1-4)][Gal(b1-4)GlcNAc(b1-2)[Gal(b1-4)GlcNAc(b1-4)]Man(a1-3)]Man(b1-4)GlcNAc(b1-4)[Fuc(a1-6)]GlcNAc
# Method in brief: as §1
# [24] = target: Gal(b1-4)GlcNAc(b1-3)Gal(b1-4)GlcNAc(b1-3)Gal(b1-4)GlcNAc(b1-2)[Gal(b1-4)GlcNAc(b1-3)Gal(b1-4)GlcNAc(b1-3)Gal(b1-4)GlcNAc(b1-6)]Man(a1-6)[Gal(b1-4)GlcNAc(b1-3)Gal(b1-4)GlcNAc(b1-3)Gal(b1-4)GlcNAc(b1-2)Man(a1-3)]Man(b1-4)GlcNAc(b1-4)[Fuc(a1-6)]GlcNAc
# Method in brief: as §1
# [25] = target: Gal(b1-4)GlcNAc(b1-3)Gal(b1-4)GlcNAc(b1-3)Gal(b1-4)GlcNAc(b1-3)Gal(b1-4)GlcNAc(b1-3)Gal(b1-4)GlcNAc(b1-2)Man(a1-3)[Gal(b1-4)GlcNAc(b1-3)Gal(b1-4)GlcNAc(b1-3)Gal(b1-4)GlcNAc(b1-3)Gal(b1-4)GlcNAc(b1-3)Gal(b1-4)GlcNAc(b1-2)Man(a1-6)]Man(b1-4)GlcNAc(b1-4)[Fuc(a1-6)]GlcNAc
# Method in brief: as §1
# [26] = target: Gal3S6S(b1-4)GlcNAc
# Method in brief: as §1
# [27] = target: Gal4S(b1-4)GlcNAc
# Method in brief: as §1
# [28] = target: Gal6S(b1-3)GlcNAc6S
# Method in brief: as §1
binder,measurement,setting,value
B1,glycan array binding signal (z-score),[1],-0.229
same,glycan array binding signal (z-score),[2],-0.186
same,glycan array binding signal (z-score),[3],-0.229
same,glycan array binding signal (z-score),[4],-0.264
same,glycan array binding signal (z-score),[5],-0.221
same,glycan array binding signal (z-score),[6],4.9
same,glycan array binding signal (z-score),[7],4.46
same,glycan array binding signal (z-score),[8],4.44
same,glycan array binding signal (z-score),[9],4.28
same,glycan array binding signal (z-score),[10],2.54
same,glycan array binding signal (z-score),[11],5.52
same,glycan array binding signal (z-score),[12],-0.271
same,glycan array binding signal (z-score),[13],-0.251
same,glycan array binding signal (z-score),[14],-0.261
same,glycan array binding signal (z-score),[15],-0.259
same,glycan array binding signal (z-score),[16],-0.266
same,glycan array binding signal (z-score),[17],0.558
same,glycan array binding signal (z-score),[18],-0.246
same,glycan array binding signal (z-score),[19],-0.227
same,glycan array binding signal (z-score),[20],-0.265
same,glycan array binding signal (z-score),[21],-0.268
same,glycan array binding signal (z-score),[22],-0.239
same,glycan array binding signal (z-score),[23],-0.252
same,glycan array binding signal (z-score),[24],-0.25
same,glycan array binding signal (z-score),[25],-0.253
same,glycan array binding signal (z-score),[26],-0.266
same,glycan array binding signal (z-score),[27],-0.267
same,glycan array binding signal (z-score),[28],-0.242

# — the supplement of paper PMC8728848
